The record followed here is article PMC13083723 (Patterns, 2026).

Hit rate of the full screen: of about 5,400 compounds, about 190 (3.5%) showed an effect of 50% or more. The sample as a whole holds a higher share of strong results than the screen did.

This test concerns Vero-E6. The experiment in a line: primary screen, phospholipidosis by LipidTOX staining; higher = more effect of the substance. Conditions: 10 µM. As to the method: To measure drug-induced PLD in Vero-E6 cells, we used the HCS LipidTOX Red Phospholipidosis Detection Reagent (Invitrogen, #H34351), which is non-toxic to cell growth and remains well retained after aldehyde fixation. In this setup, compounds (at 10 μM concentration) and controls (amiodarone: 10 μM concentration; DMSO: 0.1 v/v %) were added to clear-bottom, 384-well plates (PhenoPlate 384-well, black, optically clear flat bottom, tissue-culture treated, Revvity #6057302) using the Echo Liquid Handler (Labcyte).
As for `CCCOC(C(=O)OC1CCN(C)CC1)(c1ccccc1)c1ccccc1`, the result_ITMP was 63.8%.

With `C#C[C@]1(O)CC[C@H]2[C@@H]3CCC4=CC(=O)CC[C@]4(C)[C@H]3CC[C@@]21C`, the result_ITMP is given as -7.32%. For the compound `C[C@H]1CCC/C=C/[C@@H]2C[C@H](O)C[C@H]2[C@H](O)/C=C/C(=O)O1`, the result_ITMP is listed as -2.38%. In the case of `CCN1C[C@]2(COC(=O)c3ccccc3N3C(=O)C[C@H](C)C3=O)CC[C@H](OC)[C@@]34[C@@H]5C[C@H]6[C@H](OC)[C@@H]5[C@](O)(C[C@@H]6OC)[C@@](O)([C@@H](OC)[C@H]23)[C@@H]14`, the result_ITMP is 0.37%. Regarding `CN(CCc1ccc(Cl)c(Cl)c1)CCN1CCCC1`, the result_ITMP is listed as 51.3%. As for `COC(=O)C[C@](O)(CCC(C)(C)O)C(=O)O[C@@H]1C(OC)=C[C@]23CCCN2CCc2cc4c(cc2[C@H]13)OCO4`, the figure is -10.1%; as for `COc1cc2c(cc1OC)[C@@]13CCN4CC5=CCO[C@H]6CC(=O)N2[C@H]1[C@H]6[C@H]5C[C@H]43`, 1.12%.

Regarding `C[N@+]1(CC2CC2)CC[C@]23c4c5ccc(O)c4O[C@H]2C(=O)CC[C@@]3(O)[C@H]1C5`, the result_ITMP came out at 0.23%.

For the compound `CN1[C@@H]2CC[C@H]1C[C@@H](OC(=O)c1cc(Cl)cc(Cl)c1)C2`, the result_ITMP is 9.65%.

In the case of `CN1C[C@H](CNC(=O)OCc2ccccc2)C[C@@H]2c3cccc4c3c(cn4C)C[C@H]21`, the result_ITMP is 61.8%. As for `CC(=O)OC[C@]12CCC(C)=C[C@H]1O[C@@H]1[C@H](O)[C@@H](OC(C)=O)[C@@]2(C)[C@]12CO2`, the result_ITMP was -25.8%.

In the case of `C=CC[C@]1(O)CC[C@H]2[C@@H]3CCC4=CCCC[C@@H]4[C@H]3CC[C@@]21C`, the result_ITMP was 0.46%. As for `Oc1ccc2c3c1O[C@H]1c4[nH]c5ccccc5c4C[C@@]4(O)[C@@H](C2)N(CC2CC2)CC[C@]314`, the figure is 37.4%; as for `C[C@@H]1CN([C@H]2CC[C@](C#N)(c3ccc(F)cc3)CC2)CC[C@]1(C(=O)O)c1ccccc1`, -9.01%; as for `Cc1onc(O)c1C[C@H](N)C(=O)O` [R4A_0004356_001 / SPE_K92493880], -0.72%.
